Test results: PubChem BioAssay AID1851 (National Center for Advancing Translational Sciences (NCATS), 2009)
Out of some 16,000 compounds screened, about 2,600 (16%) were called active. Another 20% or so got no clear call; they are omitted. Only a sample is shown. A number with no mark means an inactive call. The call rests on the fitted dose curve; in most records, active means well fitted curve in the direction sought with a large enough effect; inconclusive means small, poorly fitted or top-dose-only effect, or effect the other way; inactive means no such curve, though single readings can be large or run the other way. Peptide text beside a SMILES is read from it. * marks the point of attachment. PhAc = O=C(Cc1ccccc1)*; OBn = c1ccc(CO*)cc1

These molecules were tested against Cytochrome P450 2D6 (Homo sapiens) (UniProt P10635) (assay: Cytochrome panel assay with activity outcomes). Conditions: recombinant CYP, pro-luciferin dealkylation, luminescence, p450-cyp2d6; series mostly up to 57.1 µM.
On the % scale 0 is the no-effect control and ±100 the full control effect.

Chain of Cytochrome P450 2D6 (Homo sapiens) (P10635 whole entry, looked up): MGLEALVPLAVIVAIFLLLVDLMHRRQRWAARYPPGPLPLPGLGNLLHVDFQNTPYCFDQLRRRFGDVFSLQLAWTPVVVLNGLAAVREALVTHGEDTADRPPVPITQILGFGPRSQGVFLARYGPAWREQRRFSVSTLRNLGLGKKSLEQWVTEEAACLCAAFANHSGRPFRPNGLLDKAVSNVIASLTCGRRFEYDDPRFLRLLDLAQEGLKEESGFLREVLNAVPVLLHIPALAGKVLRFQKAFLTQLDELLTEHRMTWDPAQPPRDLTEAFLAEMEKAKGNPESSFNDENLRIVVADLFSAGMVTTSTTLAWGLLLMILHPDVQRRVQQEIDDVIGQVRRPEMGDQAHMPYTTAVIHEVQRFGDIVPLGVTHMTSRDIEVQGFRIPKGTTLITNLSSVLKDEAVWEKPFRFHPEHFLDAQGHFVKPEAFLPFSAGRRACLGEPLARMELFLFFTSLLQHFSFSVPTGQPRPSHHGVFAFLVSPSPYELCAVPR

Structure (SMILES) | activity, negative = inhibition | AC50
CC(C)(Oc1ccc(Cl)cc1)C(=O)Nc1ccncc1 |  | 0.0316 µM (active)
Cc1[nH]nc(N2CCCCCC2)c1[N+](=O)[O-] |  | 15.8 µM (active)
NC(=O)C(=O)O |  | inactive
CCC(CC)C(=O)Nc1cccc(/C(C)=N\NC(=O)c2ccc(C)s2)c1 |  | inactive
COc1cccc(Nc2ncc3nc(C)c(=O)n(CCC#N)c3n2)c1 |  | inactive
Oc1cc2c(cc1O)[C@H](c1ccccc1)CNCC2 |  | inactive
COc1ccc(C(=O)NC2CCN(C(=S)Nc3cccc(C)c3)CC2)cc1 |  | inactive
Cn1nnnc1SCC(=O)Nc1ccccc1[N+](=O)[O-] |  | inactive
NC([N-]/N=C/c1ccccn1)=[S]=[Fe].O=S(=O)(O)O | 8.09% [at 11.4 µM] | 
CCOC(=O)c1sc(NC(=O)CSc2n[nH]c(-c3ccc(Cl)cc3Cl)n2)c(C#N)c1C |  | 28.2 µM (active)
Cn1c2ccccc2c2cc(C(=O)N3CCOCC3)sc21 |  | inactive
O=C(Nc1ccccc1)N1CC2(CCN(C(=O)c3cnccn3)CC2)C1 |  | inactive
c1ccc(CNc2nc(-c3ccoc3)nc3ccccc23)cc1 |  | 10 µM (active)
COCCn1c(=O)c(-c2ccccc2)nc2cnc(Oc3cccc(Cl)c3)nc21 |  | inactive
CCN1CNC(=S)N(c2cc(C)ccc2C)C1 |  | inactive
COc1ccccc1CN1CCC2(CC1)CCN(S(C)(=O)=O)CC2 |  | 0.02 µM (active)
COC(=O)C1=C(C)NC(=O)NC1c1ccsc1 (centres undefined) |  | inactive
Cc1cccc(CNc2cc(-c3ccc(N(C)C)cc3)ncn2)c1 |  | inactive
O=C(O)c1ccc(CSc2nc3ccccc3o2)cc1 |  | inactive
COc1ncc2ncc(=O)n(C)c2n1 |  | inactive
Clc1ccc([C@H](Cn2ccnc2)OCc2csc3c(Cl)cccc23)c(Cl)c1 |  | 5.01 µM (active)
O=c1c(-c2ccccc2)nc2cnc(Oc3cccc(Cl)c3)nc2n1C1CC1 |  | inactive

Structure (SMILES) | activity, negative = inhibition | AC50
CCn1c(SCc2ccc(C(=O)Nc3nccs3)cc2)nnc1-c1ccc(NC(C)=O)cc1 |  | inactive
O=C(O)COc1ccc(OCCNC[C@@H](O)COc2ccccc2)cc1 |  | inactive
COC(=O)[C@@]1(Cc2ccc(F)cc2)[C@H]2c3cc(C(=O)N4CCCC4)n(CCCNc4ncc(C(F)(F)F)cc4Cl)c3C[C@H]2CN1C(=O)c1ccccc1 |  | inactive
CCCCNCCOCCSc1ccc(Cl)cc1 |  | 1.58 µM (active)
CS(=O)(=O)Nc1cccc(-c2nc(Nc3ccccc3)c3ccccc3n2)c1 |  | 10 µM (active)
COCCn1c(=O)c(-c2ccc(Cl)cc2)nc2cnc(Oc3ccccc3)nc21 |  | inactive
CC(=O)C=NCC(=O)O | -2.95% [at 11.4 µM] | 
O=C(c1ccco1)N1CCC2(CCN(Cc3nccs3)CC2)CC1 |  | 1 µM (active)
O=C(Nc1nnc(SCc2ccc(Cl)cc2Cl)s1)C1COc2ccccc2O1 (centres undefined) |  | inactive
Cc1sc(NC(=O)C(C)C)c(C(=O)Nc2ccccc2)c1C |  | inactive
COc1ccc(C(=O)N/C(=C/c2cccs2)C(=O)NCCCn2ccnc2)cc1OC |  | inactive
CCOC(=O)c1oc2ccccc2c1NC(=O)c1ccc2c(c1)OCO2 |  | 3.55 µM (active)
Brc1ccc([C@H]2CN3CCSC3=N2)cc1 |  | inactive
COCCn1c(=O)c(-c2cc(F)cc(F)c2)nc2cnc(N(C)C)nc21 |  | inactive
CN(C)CCNC(=O)Cn1nc(-c2ccc(Cl)cc2)ccc1=O |  | inactive
C/C(CC(=O)NCc1ccco1)=N\NC(=O)Cc1ccccc1 |  | inactive
CCOC(=O)N1CCN(CC(=O)c2ccc3c(c2)CCN3)CC1 |  | inactive
Cc1cc2ccccc2c[n+]1CC(O)C[n+]1cc2ccccc2cc1C |  | 0.0251 µM (active)
CC(C)C(=O)N[C@H]1CCCN1C(=O)/C=C\c1ccccc1 | -5.27% [at 11.4 µM] | 
CC(C)CN1CCCC2(CCN(C(=O)c3cccn3C)CC2)C1 |  | inactive
O=C(/C=C/c1ccc(Cl)cc1)NCCSc1ccccc1 |  | inactive
Nc1cc(=O)nc(SCC(=O)Nc2cccc3ccccc23)n1CCc1ccccc1 |  | inactive

Structure (SMILES) | activity, negative = inhibition | AC50
O=C(Nc1ccccc1Cl)c1ccn[nH]1 |  | inactive
COc1ccc(CO/N=C/c2c(C)[nH]c(=O)[nH]c2=O)cc1 |  | inactive
Cc1cc2cccc(C)c2nc1SCC(=O)N(C)c1nc(-c2ccccc2)cs1 |  | inactive
CSc1nc(Oc2ccc(F)cc2)c2ccccc2n1 |  | inactive
C/C(CCN1CCCc2nc(C)c(C)cc21)=N\OC[C@@H](O)[C@@H]1O[C@@H]2OC(C)(C)O[C@@H]2[C@H]1O | 1.91% [at 11.4 µM] | 
CC[C@@H]1OC(=O)[C@H](C)[C@H](O[C@@H]2C[C@](C)(OC)[C@H](O)[C@H](C)O2)[C@H](C)[C@H](O[C@@H]2O[C@@H](C)C[C@@H](N(C)C)[C@@H]2O)[C@](C)(O)C[C@H](C)C(=NOCOCCOC)[C@H](C)[C@H](O)[C@]1(C)O |  | inactive
O=C1NC(=S)N/C1=C/c1cccc([N+](=O)[O-])c1O |  | inactive
CS(=O)(=O)c1nc2ccccc2n1Cc1ccccc1 |  | inactive
COn1c(-c2ccccc2)nc2c1CCc1nonc1-2 |  | inactive
O=C(CNC(=O)Cc1ccccc1)NCC(=O)OCc1ccccc1 (PhAc-Gly-Gly-OBn) |  | inactive
O=C(c1ccco1)N1CCC2(CC1)CN(C(c1ccccc1)c1ccccc1)C2 |  | 1.26 µM (active)
O=S(=O)(Nc1ccc(Cc2ccncc2)cc1)c1ccc(Br)cc1 |  | 0.631 µM (active)
COc1ccc(S(=O)(=O)NC2(C(F)(F)F)N=C3SCCN3C2=O)cc1 (centres undefined) |  | inactive
Cc1cc(C)nc(SCCc2cccc[n+]2C)n1 | -2.83% [at 11.4 µM] | 
COc1ccc(CC(=O)N2CCN(c3ccc(C4=NNC(=O)CC4C)cc3)CC2)cc1 (centres undefined) |  | inactive
C=CCC(C(=O)OC)(C(=O)OC)c1ccc([N+](=O)[O-])cn1 |  | inactive
CCCCOC(=O)Nc1ccc(C)c(Cl)c1 |  | inactive
NCCSCCC(=O)O | -2.86% [at 11.4 µM] | 
Cc1ccc(/C=C2\SC(=S)N(CCCC(=O)Nc3ccccn3)C2=O)cc1 |  | inactive
CN(Cc1ccco1)c1ccnc(-c2ccoc2)n1 |  | inactive
